# Screening data: PubChem BioAssay, National Center for Advancing Translational Sciences (NCATS)
# TDP1 cell CPT = DT40-hTDP1 cell growth loss with CPT; chicken DT40 Tdp1-/-;hTDP1 cells + 20 nM CPT, ATP luminescence, 48 h; Potency, µM (series often up to 46.2 µM), without a hit: at the highest dose activity change, negative = growth inhibition, hits mostly inhibitors; 420,000 compounds, 12% hits; AID 686979; further: potency means the concentration at half of the fitted maximal effect; nearly all actives have a fitted effect of over 55% in size
#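 Chicken DT40 Tdp1-/- cells stably complemented with human TDP1 were seeded at 400 cells/well in medium containing 20 nM camptothecin, exposed to pin-transferred compounds, and grown at 37 °C for at least 48 hr. Viability was read as ATP luminescence.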
# HT1080 IDH1KD tx = kills HT-1080 cells with IDH1 knockdown; HT-1080 IDH1 knockdown viability, ATP luminescence, 48 h; Potency, µM (highest dose often 46.1 µM), without a hit: at the highest dose activity, negative = toxicity, usual class: cytotoxic; 360,000 compounds, 2% hits; AID 686971;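 further: potency means the concentration at half of the fitted maximal effect; 0% = DMSO wells and -100% = cell-free medium wells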
#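 Luminescent ATP read-out (CellTiter-Glo, 10 min at room temperature) after 48 h compound exposure at 37 °C gave viability of IDH1-knockdown HT-1080 cells. Activity was normalised to DMSO and cell-free wells, then fitted as concentration-response curves.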
# IL1B secr inh = inflammasome signaling inhibition, IL-1 beta readout. activity change, % at 57.5 µM. AID 743279. THP-1 LPS/ATP IL-1B secretion, AlphaLISA, 16 h; active compounds read low. 360,000 compounds, 4.7% hits; in the data active means activity change below about -50%; inconclusive means mostly about -30% to -49%
#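 THP-1 cells pretreated 1 hr with compounds (up to 57.5 uM final), then stimulated with LPS (250 ng/mL final) plus ATP (1.25 mM final); secreted IL-1B measured by AlphaLISA after 16 hr, decreased signal indicating inhibition.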
# HT1080NT lethal = kills 2HG-producing HT-1080-NT fibrosarcoma cells; HT-1080-NT fibrosarcoma viability, CellTiter-Glo ATP luminescence, 48 h; Potency, µM (series often up to 46.1 µM), for the others: at the top dose activity, negative = less viability, hits mostly cytotoxic; 360,000 compounds, 1.6% hits;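 further: NT is the 2HG producing partner of a matched IDH1 knockdown line; potency means the concentration at half of the fitted maximal effect; 0% = DMSO-treated cells and -100% = media-only wells without cells; nearly all actives have a fitted effect of over 55% in size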
#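 Luminescent CellTiter-Glo readout after 48 hours of compound exposure at 37 degrees C defined viability of HT-1080-NT cells. Activity was normalized to DMSO wells and cell-free media wells; concentration-response curves were fitted and assigned curve classes.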
# ELG1 DNA repair = blocks ELG1-dependent DNA repair in HEK293T cells. AID 504467. HEK293T ELG1-luciferase reporter, luminescence, 16 h; DNA damage induced by 5-fluorouridine. Potency, µM (doses to about 46.1 µM), for inactives: at the highest dose activity change, negative = inhibition, actives largely listed as inhibitors. 330,000 compounds, 2.3% hits; further: potency means the concentration at half of the fitted maximal effect; nearly all actives have a fitted effect of over 55% in size
#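 Quantitative HTS, concentration-response format. 2,000 cells/well co-treated with 5-fluorouridine and compound, 16 hr in 5% CO2 at 37 °C; ONE-Glo luminescence read after 30 min.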
# TDP1 cell noCPT = qHTS for Inhibitors of human tyrosyl-DNA phosphodiesterase 1 (TDP1): qHTS in cells in absence of CPT. Potency, µM (series often up to 46.2 µM), without a hit: top-dose activity change, negative = growth inhibition, hits mostly inhibitors. 420,000 compounds, 15% hits. AID 686978, 2013. DT40 Tdp1-/- hTDP1 cells, no CPT, ATP luminescence, 48 h; further: potency means the concentration at half of the fitted maximal effect; nearly all actives have a fitted effect of over 55% in size
#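 Growth kinetics read by CellTiter-Glo luminescence after ≥48 hr at 37 °C. Cells: DT40 Tdp1-/- stably carrying human TDP1, 400 per well, compound exposure in the absence of CPT (DMSO vehicle).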
# * = called active by the depositor; i = inactive; ? = inconclusive; . = no result given; [ ] = another dose, or the depositor's remark. Rows were chosen to be rich in hits. Some 19% of all compounds tested hit in one or more screens of this group. Unless noted, the call rests on the fitted dose curve; in most records, active means well fitted curve in the direction sought with a large enough effect; inconclusive means small, poorly fitted or top-dose-only effect, or another doubt; inactive means no such curve, though single readings can be large; an effect the other way counts as inactive or inconclusive. Unless noted, on the % scale 0 is the no-effect control and ±100 the full control effect.
SMILES,TDP1 cell CPT,HT1080 IDH1KD tx,IL1B secr inh,HT1080NT lethal,ELG1 DNA repair,TDP1 cell noCPT
O=C1N=C(N2CCN(Cc3ccccc3)CC2)S/C1=C/c1cccs1,-17.5%,14.1%,.,0.4%,0.0%,11.6µM*
Cc1nn(-c2ccccc2)c(N2CCCC2)c1/C=N/NC(=O)c1cc(-c2cccs2)nc2ccccc12,?,7.6%,-5.0,-5.2%,14.6µM*,14.6µM*
CCCCn1c(N)c(N(CC(C)C)C(=O)c2cc(-c3ccc(F)cc3)nc3ccccc23)c(=O)[nH]c1=O,-5.2%,-10.3%,35.5,-13.5%,-24.9%,-27.1%
O=C(CC(O)(CC(=O)OCc1ccccc1)C(=O)OCc1ccccc1)OCc1ccccc1,-11.3%,-3.1%,-54.9*,-18.6%,.,?
O=[N+]([O-])c1ccccc1-c1ccc(C(=S)N2CCCCC2)o1,-17.7%,-12.9%,-13.8,-13.2%,?,?
S=C(NCCN1CCOCC1)Nc1cccc(Cl)c1,5.2%,-1.2%,10.7,2.9%,-10.8%,3.1%
COCCCNC(=O)c1ccc2c(c1)ncn2-c1ccc(C)cc1C,?,-0.2%,7.2,1.7%,3.0%,-25.6%
Cc1cccc(C)c1Nc1c(-c2ccccn2)nc2c(C)cccn12,16.4µM*,.,.,.,.,25.9µM*
CC(=O)NCCOc1nc(N(C)C)nc(N2CCOCC2)n1,-0.7%,6.3%,10.6,6.4%,?,5.6%
CC(OC(=O)C1=Cc2ccccc2OC1)C(=O)NCC1CCCO1 (stereo not drawn),?,-19.1%,1.6,-8.9%,.,-14.8%
Cc1ccc(S(=O)(=O)N2CCN(C(=O)c3c(-c4ccccc4)noc3C)CC2)c(C)c1,18.4µM*,20.8%,31.0,21.0%,?,?
COc1ccc(C(=O)N2CCC[C@@]3(CCN(Cc4ccc(C#N)cc4)C3)C2)cc1,-7.0%,.,.,.,.,?
CCN(CC)c1ccc(C(=O)O)cc1,11.2%,-0.8%,17.7,1.9%,2.7%,-19.5%
Cc1cc(C)c(NC(=O)CSc2ccc(-c3ccccn3)nn2)c(C)c1,23.1µM*,2.9%,24.0,0.4%,-24.4%,23.1µM*
O=c1cc(CSCc2ccc(Cl)cc2)[nH]c(=O)[nH]1,-2.3%,13.5%,-3.1,23.3%,-2.2%,12.0%
CCOC(=O)[C@]12CCCC=C1N(Cc1ccccc1)C(=O)[C@H](CC(=O)NCc1ccc(C)o1)C2,?,1.7%,-23.7,-1.4%,.,?
COc1ccc(NC(=O)CCc2c(C)nc3c(c2C)c(=O)n(C)c(=O)n3C)cc1OC,10.9%,.,.,.,.,?
CS(=O)(=O)N(CC(O)Cn1c2ccccc2c2ccccc21)c1ccccc1 (stereo not drawn),?,?,?,?,-2.6%,?
CCN1CCN(c2cc(C)c3cc(NC(=S)N4CCN(c5ccccc5)CC4)ccc3n2)CC1,7.31µM*,-4.1%,55.9,-5.8%,?,10.3µM*
CCN(CC)c1nc2ccccc2c(N)c1-c1ccccc1,13µM*,?,-26.9,?,?,20.6µM*
CC(=O)c1ccc(NS(=O)(=O)c2ccc(-c3cnc(C4CC4)o3)cc2)cc1,-29.5%,-11.5%,58.6,-13.7%,11.4%,?
CC1=C(C(=O)N2CCCCCC2)CC(CC(=O)NC2CCCC2)C(=O)N1CCC1=CCCCC1 (stereo not drawn),?,-6.8%,-13.5,4.0%,.,-24.5%
COc1ccc(N/N=C(\C#N)C(=N)SCc2ccccc2)cc1,4.61µM*,-1.9%,-23.3,-14.9%,?,7.31µM*
O=c1[nH]c(C2CCN(S(=O)(=O)Cc3ccccc3)CC2)nc2c1nnn2Cc1ccccc1,?,0.0%,-20.1,-3.2%,23.1µM*,?
Oc1ccccc1Nc1nc(NCC2CCCO2)c2ccccc2n1 (stereo not drawn),16.4µM*,-9.5%,-109.3*,-4.6%,?,25.9µM*
SMILES,TDP1 cell CPT,HT1080 IDH1KD tx,IL1B secr inh,HT1080NT lethal,ELG1 DNA repair,TDP1 cell noCPT
CCN(CC(=O)Nc1c(F)cccc1F)C(=O)C1CC(=O)N(CCc2ccc(OC)c(OC)c2)C1 (stereo not drawn),-1.1%,8.2%,6.6,3.8%,?,-0.8%
CCc1ccc(NC(=O)c2sc3nc(C)c(C(=O)Nc4ccc(C)cc4C)c(-c4ccco4)c3c2N)cc1,-0.4%,.,.,.,.,-14.7%
Cc1noc(C)c1-c1cc(NCc2cccs2)ncn1,?,.,.,.,.,-28.5%
Cc1ccc(S(=O)(=O)Nc2ccc3nc(C)oc3c2)cc1,18.4µM*,-20.6%,12.6,0.3%,.,10.3µM*
COc1ccc(-c2n[nH]c(C)c2-c2ccc(Cl)cc2)c(O)c1,-29.2%,20.6µM*,-18.4,20.6µM*,-0.2%,?
O=C(Nc1cc(Cl)cc(Cl)c1)c1ccc(F)c(S(=O)(=O)N2CCN(c3ccccc3F)CC2)c1,5.8µM*,.,.,.,.,7.31µM*
OCCCn1c(CCCNc2nc(-c3cccc(Br)c3)cs2)nc2cc(Cl)c(N3CCCCC3)cc21,?,?,0.0,18.4µM*,-26.2%,16.4µM*
O=C(CCc1ccc(O)cc1)c1c(O)cc(O)cc1O[C@@H]1O[C@H](CO)[C@@H](O)[C@H](O)[C@H]1O,-7.9%,1.0%,13.9,8.8%,-9.5%,18.6%
O=C(Cn1c(=O)nc(-c2ccccc2)c2ccccc21)Nc1ccc(Cl)c(C(F)(F)F)c1,6.9%,.,.,.,.,7.2%
COc1ccc(CNC(=O)N2CCN(c3ccc(F)cc3)CC2)cc1Cl,?,-2.4%,-26.1,6.1%,-8.2%,9.2µM*
Cc1nnc(NC(=O)CSc2nnc3c(n2)[nH]c2ccccc23)s1,-5.8%,.,.,.,.,-22.4%
Cc1ccc2nc(N(Cc3cccnc3)C(=O)c3ccco3)sc2c1,-5.7%,.,.,.,.,-3.9%
COc1ccc(N2CCN(C(CNC(=O)c3c(F)cccc3F)c3ccc4c(c3)OCO4)CC2)cc1 (stereo not drawn),?,.,.,.,.,16.4µM*
Cc1c(-c2ccccc2)c(=O)oc2cc(O)ccc12,0.5%,4.1%,54.2,1.5%,-2.6%,23.0%
